Bioassay records deposited in PubChem BioAssay by National Center for Advancing Translational Sciences (NCATS).
Most compounds without a hit are left out; they make up all but 6.5% or so of the library.
LASV entry inh: blocks Lassa virus binding to or entry into cells | Potency, µM (doses to about 37.9 µM), without a hit: at the top dose activity change, negative = inhibition, actives largely listed as inhibitors | Lassa virus pseudotype entry inhibition, cell reporter | 300,000 compounds, 1.2% hits; calls by dose curve; tested in HEK293 cells; also: potency is read from the fitted curve at half-maximal effect; nearly all actives have a fitted effect of over 50% in size
VACV mCherry inh: inhibitors of vaccinia virus infection (mCherry reporter signal) | Vaccinia virus mCherry reporter infection, fluorescence | Potency, µM (doses to about 36.5 µM), for the others: at the top dose activity change, negative = inhibition, hits mostly inhibitors | 310,000 compounds, 0.63% hits; calls by dose curve; tested in A549 cells; also: potency is read from the fitted curve at half-maximal effect; nearly all actives have a fitted effect of over 35% in size
MARV entry inh: blocks Marburg virus binding to or entry into cells; 300,000 compounds, 1.8% hits; Marburg virus pseudotyped entry inhibition, cell reporter; Potency, µM (top dose mostly 37.8 µM), for the others: at the top dose activity change, negative = inhibition, most hits filed as inhibitors; AID 540276; calls by dose curve; tested in HEK293 cells; also: potency is read from the fitted curve at half-maximal effect
HCMV antiviral: inhibitors of human cytomegalovirus; 410,000 compounds, 4.5% hits; HFF cells, HCMV-luciferase reporter, 72 h; stronger effect = lower value; activity change, negative = inhibition, % at 57.5 µM; AID 1259415; in the data active = activity change below about -60%; inconclusive = no clear call, values can overlap the other calls; inactive = above about -39%
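Luciferase read-out from HCMV-luciferase-infected HFFs (MOI 1 PFU/cell) 72 h post infection at 37C; compounds added after 16 h cell attachment; activity normalized between buffer-only basal and Salinomycin (10uM) inhibitor controls.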
FMDV antiviral: blocks foot and mouth disease virus; FMDV antiviral cell-based qHTS; Potency, µM (series often up to 57.9 µM), without a hit: at the top dose activity change, negative = inhibition, actives largely listed as inhibitors; 410,000 compounds, 1.2% hits; AID 1159524; calls by dose curve; tested in HEK293T cells; also: read-out not given here; potency is read from the fitted curve at half-maximal effect; nearly all actives have a fitted effect of over 45% in size
VACV Venus inh: vaccinia inhibition (Venus reporter). Vaccinia virus Venus reporter expression, fluorescence. Potency, µM (series often up to 36.5 µM), for inactives: at the highest dose activity change, negative = inhibition, hits mostly inhibitors. 330,000 compounds, 0.46% hits; calls by dose curve; tested in A549 cells; also: potency is read from the fitted curve at half-maximal effect; nearly all actives have a fitted effect of over 30% in size
Numbers without * were called inactive; i = inactive; u = inconclusive; x = not tested or not shown; [ ] = remark or other dose. % is scaled to controls: 0 for no effect and ±100 for the full control effect.

SMILES	LASV entry inh	VACV mCherry inh	MARV entry inh	HCMV antiviral	FMDV antiviral	VACV Venus inh
O=C(Nc1ccc(S(=O)(=O)N2CCCC2)cc1)c1ccc(CN2CCOCC2)cc1	u	-27%	u	-81*	16µM*	-17%
COc1cc(NC(=O)c2ccc(C)cc2C)ccc1NC(=O)c1cc2ccccc2o1	x	x	x	-82*	-30%	x
Cc1cccc(N2C(=O)CSC23C(=O)N(Cc2cccc(C(F)(F)F)c2)c2ccccc23)c1 (stereo not drawn)	-20%[46.1 µM]	-17%	x	-70*	u	-2%
O=C(COc1ccccc1-c1ccccc1)N/N=C/c1cccc2ccccc12	u	u	u	-82*	u	u
CCOc1ccc(NC(=O)C[n+]2ccc(N(C)C)cc2)cc1	1%	-25%	-5%	-97*	-28%	-24%
Cc1nnc(N2CCOCC2)c2nn(-c3ccccc3)c(C)c12	u	-14%	-24%	u	-17%	-16%
O=C(Nc1ccc2nc(SCCOc3ccccc3Cl)sc2c1)c1ccc2c(c1)OCO2	-9%[46.1 µM]	-1%	-2%[46.1 µM]	-27	u	-24%
Cc1ccc2nc(C)cc(C(=O)OCC(=O)Nc3cccnc3Cl)c2c1	9%	4%	30%[46.1 µM]	-76*	-17%	2%
Cc1ccc(F)cc1-c1cc(C(=O)NCc2cc(C(F)(F)F)cc(C(F)(F)F)c2)[nH]n1	x	28%	x	15	-10%	4%
CC(=O)Nc1cc(N=Cc2ccc(O)cc2O)c(Cl)cc1Cl	-15%	-9%	u	x	-19%	46%
Cc1ccc(-n2c(C3CC3c3ccc(Cl)cc3)n[nH]c2=S)cc1 (stereo not drawn)	-7%	x	3%	-30	0%	x
CC(NC(=O)Nc1ccc(Cl)c(Cl)c1)C(c1ccccc1)N1CCOCC1 (stereo not drawn)	u	x	u	-95*	-18%	x
O=P(Oc1ccccc1)(Oc1ccccc1)N1CCN(c2ccc(F)cc2)CC1	u	-22%	10µM*	10	-25%	-17%
COc1ccc(NC(=O)C(c2ccccn2)N(C(C)=O)c2ccc(C)cc2)cc1 (stereo not drawn)	-10%	i	-2%	93	18%	-5%
COc1ccccc1C(=O)N(Cc1cc2cccc(C)c2nc1N1CCC(O)CC1)C1CC1	x	-14%	x	x	-7%	5%
Cc1cccc(-n2c(Cn3nc(C)c([N+](=O)[O-])c3C)n[nH]c2=S)c1	9%	x	-3%	-98*	-13%	-5%
CCCCCn1c(=O)[nH]c2cc(C(=O)NC3CCN(Cc4ccccc4)CC3)ccc2c1=O	-6%	-12%	-1%[46.1 µM]	-26	u	-16%
COC(=O)C1=C(C)N(CCC(C)O[Si](C)(C)C(C)(C)C)C(=O)N(C(C)=O)C1c1ccccc1 (stereo not drawn)	x	x	7%[14.2 µM]	x	x	x
C=CC[C@@H]1C=C[C@H](ON=C(C)CCN2CCCCc3nc(C)c(C)cc32)[C@H](CO)O1	x	x	-23%[14.2 µM]	x	x	x
O=[N+]([O-])c1cncc([N+](=O)[O-])c1Nc1cccc(O)c1	x	x	x	-24	-18%	x
CS(=O)(=O)c1ccc(-c2cccc3c2OC(CNC(=O)c2ccnc(Cl)c2)C3)cc1 (stereo not drawn)	x	-5%	x	x	-23%	0%
CCCCNC(=O)C(NC(=O)c1ccccc1)C(=O)c1ccccc1 (stereo not drawn)	x	-9%	x	-6	1%	-16%
CCCCN(C)CCCNC(=O)Cn1ncc2c3ccccc3n(Cc3cc(C)ccc3C)c2c1=O	u	-5%	u	-99*	-22%	-25%
CCOC(=O)/C=C/[C@H](CC(C)C)NC(=O)C(F)(F)F	x	x	x	-19	x	x
O=C(CN1C(=O)c2ccccc2S1(=O)=O)c1ccc(O)c(O)c1	u	u	u	-15	23%	8%
SMILES	LASV entry inh	VACV mCherry inh	MARV entry inh	HCMV antiviral	FMDV antiviral	VACV Venus inh
CC(=O)CSc1ncnc2scc(-c3ccc(F)cc3)c12	-18%[46.1 µM]	i	4%[46.1 µM]	31	-2%	-5%
CN(C(=O)c1cnn(-c2nccc(-c3ccccc3C(F)(F)F)n2)c1C1CC1)C1CCOC1 (stereo not drawn)	x	-10%	x	x	33%	-9%
COc1ccc(-c2c3c(cc(C)[n+]2[O-])oc2ccc(OC)cc23)cc1	u	-10%	-22%	-91*	28µM*	-25%
COc1ccc(C(NC(C)=O)c2cc(Cl)c3cccnc3c2O)cc1OC (stereo not drawn)	2.8µM*	u	u	-100*	-17%	u
CC(=O)Nc1cccc(C(=O)NC2CCCc3c2cnn3-c2cc(C)cc(C)c2)c1 (stereo not drawn)	u	-12%	u	u	20%	-9%
O=C(NCCc1ccccc1)C(=O)NCC1CCCN1S(=O)(=O)c1ccccc1 (stereo not drawn)	u	u	11µM*	-28	-19%	u
CCc1nc(CN2CCOc3ccc(C(O)C4CCCCC4)cc3C2)c(C)[nH]1 (stereo not drawn)	x	-25%	x	x	-10%	-24%
CCOC(=O)N1CCC(Nc2ncnc3c2cnn3-c2ccc(C)cc2C)CC1	x	u	x	-93*	u	u
CN1/C(=C\C(=O)c2ccco2)C(C)(C)c2ccccc21	u	-17%	-36%	-71*	u	22%
COc1ccc(C(=O)NNC(=S)NC(=O)C(C)(C)C)cc1	u	4µM*	u	-31	-4%	u
COc1ccc(CCN(C)Cc2ccc(OC)c(OCc3ccccc3)c2)cc1OC	-1%	x	18µM*	51	-24%	x
O=[N+]([O-])c1cc(-c2nc(-c3ccccc3)no2)ccc1N1CCN(c2ccccc2)CC1	13%[46.1 µM]	-13%	2%[46.1 µM]	8	-9%	-4%
CCn1c(CCNC(=O)c2ccc(OC)cc2)nnc1SCc1ccc(Cl)c(Cl)c1	u	u	u	-60*	u	u
C[C@H](NC(=O)CSc1nnc(COc2ccccc2)o1)c1ccccc1	x	x	-23%	x	x	x
C=C(C)COc1ccc2oc(C)c(C(=O)OCCOC)c2c1	18%	x	5%	-15	-14%	x
N/C(=N\OC(=O)c1ccccc1)c1ccccn1	u	i	u	0	10µM*	-5%
O=C(COc1ccc(/C=N/NC(=O)CSCc2ccc([N+](=O)[O-])cc2)cc1)NCc1ccco1	u	-2%	11µM*	12	u	-25%
